# Data as given in paper PMC5540273 (PLoS ONE, 2017).
# Assays:
# MEK1 = tested on: T1, MEK1
# T1 construct: gene MAP2K1
# MEK2 = tested on: T2, MEK2
# T2 construct: gene MAP2K2
# MEK6 = tested on: T3, MEK6
# T3 construct: gene MAP2K6
# MINK = tested on: T4, MINK
# T4 construct: gene MINK1
# MLK1 = tested on: T5, MLK1
# T5 construct: gene MAP3K9
# 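Also: kd values determined as follow-up on hits from a single-replicate KINOMEscan panel screen.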
smiles,measurement,setting,value
COc1cccc(NC(=O)NC2CCN(c3ccnc(Nc4ccc(F)cc4)n3)C2)c1 (centres unmarked) [GSK1379721],Kd,MAP4K4,> 10 µM
same,Kd,MAP4K5,> 10 µM
COc1ccccc1CNC(=O)c1cc(C(=O)c2ccccc2C)c[nH]1 [GSK364507],Kd,MARK1,> 10 µM
Cc1ccc(NC(=O)Nc2cccc(Cl)c2)cc1-c1ccc(C(=O)Nc2ccncc2)cc1 [GSK1398468],Kd,MEK1,> 10 µM
Cc1cccc(-c2nc(Nc3cccc(C(N)=O)c3)c3ccccc3n2)n1 [GW876019],Kd,MEK1,> 10 µM
Fc1cc(Cl)ccc1Nc1ccnc2cc(-c3ccc(CN4CCCCC4)o3)ccc12 [GW560116],Kd,MEK2,> 10 µM
CCCc1ccc(S(=O)(=O)NC2CCN(c3ccnc(Nc4ccc(F)cc4)n3)C2)cc1 (centres unmarked) [GSK1379715],Kd,MEK6,> 10 µM
CCn1c(-c2ccccn2)nc2cnccc21 [SB-736398],Kd,MEK6,> 10 µM
Cc1ccc(-c2cc(-c3c[nH]nc3-c3ccccn3)ccn2)cc1 [GW684088],Kd,MINK,0.061 µM
Cc1ccc(NC(=O)Nc2cc(C(C)(C)C)nn2-c2ccccc2)cc1 [GSK1014915],Kd,MKNK2,0.37 µM
NC(=O)c1nnc2ccccc2c1N,Kd,MLK1,> 10 µM
